Experiment [1] can be described thus: antimalarial activity against Dd2 strain (AID 2302;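 active = growth inhibition above 50% at the single 2 µM test dose, taken to imply half-maximal potency below 2 µM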;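 note: 0% = DMSO untreated growth and 100% = chloroquine plus artemisinin killed control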). Particulars: P. falciparum Dd2 in RBCs, LDH growth readout, 72 h; at 2 µM; hits give high values.
Experiment [2] in a line: HepG2 cytotoxicity, primary screen, cytotoxicity control for P. falciparum antimalarial project, cell-based, ATP luminescence (AID 2303;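 active = inhibition above 50%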;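 note: 0% = DMSO wells and 100% = digitonin-killed cells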). Particulars: HepG2 viability, 24-48 h, at 10 µM, hits give high values.
For experiment [3], the target named is L-lactate dehydrogenase (Plasmodium falciparum (isolate CDC / Honduras)) (UniProt Q27743). As to the kind of experiment: PfLDH activity inhibition – cell lysate, 3D7 strain, counter-screen for P. falciparum growth inhibition project (AID 2304).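 Note: 0% = vehicle and 100% = reference inhibitor.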 Particulars: P. falciparum 3D7 crude extract, LDH APAD/NBT absorbance; at 2 µM; hits give high values. A general note: A counterscreen serves to expose hits that act by an unwanted route or on another target.

Experiment [4] in a line: inhibition of 3D7 malaria parasite growth – strain 3D7 (AID 2306).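 Note: 0% = DMSO wells and 100% = chloroquine plus artemisinin control wells.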 Particulars: P. falciparum 3D7 erythrocytic growth, LDH absorbance, 72 h; at 2 µM; hits give high values.
Experiment [5] has as its target Calcium-dependent protein kinase 1 (Plasmodium falciparum (isolate 3D7)) (UniProt P62344). As to the kind of experiment: PfCDPK1 kinase inhibitors, biochemical, TCAMS library (AID 1159585; cut-off not given, nearly all actives have IC50 up to about 0.98 µM;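 note: inhibitors leave more ATP so luminescence rises with inhibition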). Particulars: recombinant PfCDPK1, Kinase-Glo ATP depletion luminescence.
Experiment [6] concerns the target Plasmodium falciparum protein kinase 6 (PK6, PF3D7_1337100) (UniProt Q8IDW1). As to the kind of experiment: PfPK6 kinase inhibitors, biochemical, TCAMS library (AID 1159586). Particulars: recombinant PfPK6, Kinase-Glo ATP depletion luminescence.
Experiment [7] concerns the target Protein kinase 7 (PK7), Plasmodium falciparum 3D7 (PF3D7_0213400) (UniProt Q7YTF7). In words: inhibition of Plasmodium PK7 catalytic activity – biochemical, TCAMS antimalarial set, Kinase-Glo luminescence (AID 1159587). Particulars: recombinant PfPK7, Kinase-Glo ATP depletion luminescence.
Experiment [8] addresses Calcium-dependent protein kinase 4 (Plasmodium falciparum (isolate 3D7)) (UniProt Q8IBS5). In words: PfCDPK4 kinase inhibitors, biochemical, TCAMS library (AID 1159588; cut-off not given, nearly all actives have IC50 up to about 0.91 µM). To be noted: recombinant PfCDPK4, Kinase-Glo ATP depletion luminescence. (In general: Kinase-Glo measures the ATP left after a reaction by luminescence.)

Values without a mark were called inactive. For some of these results: Measured potencies and affinities stand elsewhere. Activity calls are given as the source filed them. Unless noted, the rule behind the calls is not given here.

Protein kinase 7 (PK7), Plasmodium falciparum 3D7 (PF3D7_0213400), sequence (Q7YTF7 1-343): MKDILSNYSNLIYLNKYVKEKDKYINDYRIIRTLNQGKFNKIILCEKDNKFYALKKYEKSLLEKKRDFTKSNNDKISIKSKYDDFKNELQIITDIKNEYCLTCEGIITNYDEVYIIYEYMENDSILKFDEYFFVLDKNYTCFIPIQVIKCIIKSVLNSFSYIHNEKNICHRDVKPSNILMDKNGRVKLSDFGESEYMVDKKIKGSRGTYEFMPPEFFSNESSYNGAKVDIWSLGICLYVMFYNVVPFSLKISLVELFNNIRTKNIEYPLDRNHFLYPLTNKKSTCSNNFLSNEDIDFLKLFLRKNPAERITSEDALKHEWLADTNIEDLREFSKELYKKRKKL
Calcium-dependent protein kinase 4 (Plasmodium falciparum (isolate 3D7)), sequence (Q8IBS5 whole entry, looked up): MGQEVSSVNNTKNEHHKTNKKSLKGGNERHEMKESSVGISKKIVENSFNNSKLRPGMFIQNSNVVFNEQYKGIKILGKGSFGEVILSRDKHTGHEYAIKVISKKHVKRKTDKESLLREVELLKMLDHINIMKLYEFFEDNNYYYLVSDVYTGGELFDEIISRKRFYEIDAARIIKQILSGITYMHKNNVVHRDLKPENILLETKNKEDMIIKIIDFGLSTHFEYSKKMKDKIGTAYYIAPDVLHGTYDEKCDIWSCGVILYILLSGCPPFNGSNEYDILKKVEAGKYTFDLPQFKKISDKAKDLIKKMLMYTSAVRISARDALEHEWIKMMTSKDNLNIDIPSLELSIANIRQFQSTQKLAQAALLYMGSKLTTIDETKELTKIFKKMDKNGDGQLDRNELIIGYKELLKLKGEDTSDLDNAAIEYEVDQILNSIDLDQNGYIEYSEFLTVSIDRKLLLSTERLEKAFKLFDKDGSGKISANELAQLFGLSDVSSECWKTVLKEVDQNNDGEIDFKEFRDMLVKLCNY
Calcium-dependent protein kinase 1 (Plasmodium falciparum (isolate 3D7)), sequence (P62344 whole entry, looked up): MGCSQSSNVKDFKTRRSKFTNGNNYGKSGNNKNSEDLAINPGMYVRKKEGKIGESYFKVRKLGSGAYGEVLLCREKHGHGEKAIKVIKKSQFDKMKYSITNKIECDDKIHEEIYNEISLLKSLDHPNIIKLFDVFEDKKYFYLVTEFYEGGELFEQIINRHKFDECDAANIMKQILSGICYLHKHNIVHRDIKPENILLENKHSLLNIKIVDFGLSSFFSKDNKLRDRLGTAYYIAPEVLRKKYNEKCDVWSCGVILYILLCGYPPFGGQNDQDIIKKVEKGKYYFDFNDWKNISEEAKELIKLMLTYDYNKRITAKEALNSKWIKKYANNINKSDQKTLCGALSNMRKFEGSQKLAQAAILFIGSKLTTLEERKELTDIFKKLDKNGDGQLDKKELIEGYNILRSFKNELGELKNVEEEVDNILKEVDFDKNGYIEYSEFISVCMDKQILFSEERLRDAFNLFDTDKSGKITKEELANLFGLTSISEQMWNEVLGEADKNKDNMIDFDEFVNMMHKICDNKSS
L-lactate dehydrogenase (Plasmodium falciparum (isolate CDC / Honduras)), sequence (Q27743 whole entry, looked up): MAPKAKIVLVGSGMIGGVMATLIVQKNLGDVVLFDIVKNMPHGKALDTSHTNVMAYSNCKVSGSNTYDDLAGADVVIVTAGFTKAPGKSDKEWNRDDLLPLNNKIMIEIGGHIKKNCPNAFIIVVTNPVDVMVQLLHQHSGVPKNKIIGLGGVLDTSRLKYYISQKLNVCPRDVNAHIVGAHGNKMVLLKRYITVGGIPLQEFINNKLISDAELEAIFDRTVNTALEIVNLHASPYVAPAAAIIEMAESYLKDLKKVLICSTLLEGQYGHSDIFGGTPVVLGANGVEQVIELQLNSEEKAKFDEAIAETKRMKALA
Plasmodium falciparum protein kinase 6 (PK6, PF3D7_1337100), sequence (Q8IDW1 1-305): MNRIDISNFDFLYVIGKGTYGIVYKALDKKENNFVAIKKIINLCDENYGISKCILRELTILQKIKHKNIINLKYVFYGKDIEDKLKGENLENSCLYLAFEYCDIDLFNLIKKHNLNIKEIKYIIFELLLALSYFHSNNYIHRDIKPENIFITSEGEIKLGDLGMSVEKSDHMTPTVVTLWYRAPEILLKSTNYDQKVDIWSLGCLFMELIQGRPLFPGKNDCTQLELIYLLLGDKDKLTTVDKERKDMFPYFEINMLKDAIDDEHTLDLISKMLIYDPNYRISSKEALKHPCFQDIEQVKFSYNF

Broadly, the inhibition is the relative decrease from the control value, in per cent. Turning to `O=C(/C=C/c1ccc(Cl)c(Cl)c1)NCCCCCN1CCC(NC(=O)NC2CCCCC2)CC1`, the values for the growth inhibition in experiment [1] and in experiment [4] were 44% and 96% (active), respectively. In addition, the results for the inhibition in experiment [2] and in experiment [3] were 22% and -1%, respectively. The outcome in experiment [5], in experiment [6], in experiment [7] and in experiment [8] was inactive.

Take `c1ccc(CNc2nc(NCCc3cnc[nH]3)nc(N3CCCC4CCCCC43)n2)cc1` (stereo not given): the growth inhibition was 100% (active) in experiment [1] and 98% (active) in experiment [4]. Moreover, the inhibition in experiment [2] is -6%; in experiment [3], -3%. The result in experiment [5], in experiment [6], in experiment [7] and in experiment [8] was inactive.

Regarding `O=C(Nc1ccc(N2CCN(Cc3ccccc3)CC2)cc1)c1cccs1`, the growth inhibition is 86% (active) in experiment [1] and 87% (active) in experiment [4]. Further, the values for the inhibition in experiment [2] and in experiment [3] were -1% and 2%, respectively. Also, the outcome in experiment [5], in experiment [6], in experiment [7] and in experiment [8] was inactive.

Regarding `Fc1ccc2c(NN=CC=Cc3ccccc3)ccnc2c1`, the growth inhibition in experiment [1] is 98% (active); in experiment [4] it was 101% (active). The inhibition is -2% in experiment [2] and -3% in experiment [3]. The result in experiment [5], in experiment [6], in experiment [7] and in experiment [8] was inactive.

Consider `CC(C)c1sc(-c2ccc(C(C)(C)C)cc2)nc1C(=O)NCCCN1CCCC1=O`, for which the values for the growth inhibition in experiment [1] and in experiment [4] were 92% (active) and 96% (active), respectively. Moreover, the inhibition in experiment [2] is -2%; in experiment [3], 1%. Also, the result in experiment [5], in experiment [6], in experiment [7] and in experiment [8] was inactive.

As for `Nc1c(Cl)cc(C(O)CNCCCCCOCCCc2ccc(O)c3ncccc23)cc1Cl` (stereo not given), the growth inhibition is 12% in experiment [1] and 90% (active) in experiment [4]. Besides, the inhibition was 65% (active) in experiment [2] and -4% in experiment [3]. In addition, the outcome in experiment [5], in experiment [6], in experiment [7] and in experiment [8] was inactive.

Take `O=C(Nc1ccc(-c2ccc(-c3nc4ccc(C(F)(F)F)cc4[nH]3)s2)cc1)c1cnc[nH]1`: the growth inhibition in experiment [1] is 61% (active); in experiment [4], 92% (active). For the same compound, the results for the inhibition in experiment [2] and in experiment [3] were 66% (active) and 5%, respectively. Moreover, the outcome in experiment [5], in experiment [6], in experiment [7] and in experiment [8] was inactive.

On to `CCOc1ccc(-c2nonc2NC(=O)c2ccccc2Cl)cc1OCC`, for which the growth inhibition in experiment [1] is 100% (active); in experiment [4] it was 101% (active). Besides, the inhibition in experiment [2] is 3%; in experiment [3], 4%. Also, the result in experiment [5], in experiment [6], in experiment [7] and in experiment [8] was inactive.

With `Cn1nc(C(F)(F)F)c(-c2ccc(Br)cc2)c1NC(=O)Cc1ccccc1F`, the growth inhibition in experiment [1] was 100% (active); in experiment [4] it was 102% (active). For the same compound, the inhibition in experiment [2] was 6%; in experiment [3] it was -1%. In addition, the outcome in experiment [5], in experiment [6], in experiment [7] and in experiment [8] was inactive.

`CNCCNCc1ccc(-c2ccc(-c3nc4ccc(C(F)(F)F)cc4[nH]3)cc2)cc1`: the growth inhibition is 92% (active) in experiment [1] and 99% (active) in experiment [4]. The inhibition in experiment [2] was 28%; in experiment [3], 1%. The result in experiment [5], in experiment [6], in experiment [7] and in experiment [8] was inactive.

Regarding `Cc1ccccc1C1CCN(C2CCC(NC(=O)/C=C/c3ccc(Cl)cc3)CC2)CC1` (stereo not given), the growth inhibition is 25% in experiment [1] and 99% (active) in experiment [4]. For the same compound, the inhibition in experiment [2] was 78% (active); in experiment [3] it was 4%. Besides, the outcome in experiment [5], in experiment [6], in experiment [7] and in experiment [8] was inactive.

As to `Cc1ccccc1Cc1cccc(/N=C(\N)Nc2ccc(Cl)cc2)n1`, the figures for the growth inhibition in experiment [1] and in experiment [4] were 56% (active) and 91% (active), respectively. The inhibition in experiment [2] was 48%; in experiment [3], -7%. Also, the outcome in experiment [5], in experiment [6], in experiment [7] and in experiment [8] was inactive.

On to `COc1cccc(C(=O)NC(C=Cc2ccccc2)c2cc(Cl)c3cccnc3c2O)c1` (stereo not given), for which the figures for the growth inhibition in experiment [1] and in experiment [4] were 58% (active) and 95% (active), respectively. The inhibition is 27% in experiment [2] and -1% in experiment [3]. Also, the result in experiment [5], in experiment [6], in experiment [7] and in experiment [8] was inactive.

Take `O=C(NNC(=O)c1ccc(CCN2CCC(c3nc(COCC(F)(F)F)c(-c4ccc(F)cc4)o3)CC2)cc1)Nc1ccc(Oc2ccccc2)cc1`: the values for the growth inhibition in experiment [1] and in experiment [4] were 89% (active) and 102% (active), respectively. For the same compound, the inhibition is 38% in experiment [2] and 4% in experiment [3]. Further, the result in experiment [5], in experiment [6], in experiment [7] and in experiment [8] was inactive.

For the compound `Cc1ccc(-c2cc(C(=O)Nc3ccc(S(=O)(=O)N4CCOCC4)cc3)[nH]n2)c(O)c1C`, the growth inhibition is 45% in experiment [1] and 91% (active) in experiment [4]. For the same compound, the inhibition is 18% in experiment [2] and -5% in experiment [3]. Further, the result in experiment [5], in experiment [6], in experiment [7] and in experiment [8] was inactive.

In the case of `Cc1cccc2[nH]c(-c3ccc(-c4ccc(NC(=O)CN5CCN(C)CC5)cc4)s3)nc12`, the figures for the growth inhibition in experiment [1] and in experiment [4] were 86% (active) and 95% (active), respectively. The inhibition in experiment [2] is 56% (active); in experiment [3], -9%. For the same compound, the outcome in experiment [5], in experiment [6], in experiment [7] and in experiment [8] was inactive.

As for `O=C(Cc1cc(F)cc(F)c1)NC1CCN(c2ccnc3cc(Cl)ccc23)C1` (stereo not given), the growth inhibition in experiment [1] is 101% (active); in experiment [4], 82% (active). The values for the inhibition in experiment [2] and in experiment [3] were 13% and 0%, respectively. Further, the outcome in experiment [5], in experiment [6], in experiment [7] and in experiment [8] was inactive.

Regarding `CCCC1N=C(N)N=C(N)N1c1ccc(CC)cc1` (stereo not given), the values for the growth inhibition in experiment [1] and in experiment [4] were 4% and 94% (active), respectively. For the same compound, the values for the inhibition in experiment [2] and in experiment [3] were 11% and 1%, respectively. Further, the result in experiment [5], in experiment [6], in experiment [7] and in experiment [8] was inactive.

In the case of `CC(=O)Nc1ccc(S(=O)(=O)NC2=NC(C)(C)N(OCc3ccc(Cl)c(Cl)c3)C(N)=N2)cc1`, the growth inhibition was 98% (active) in experiment [1] and 93% (active) in experiment [4]. In addition, the inhibition in experiment [2] was 44%; in experiment [3], 2%. Moreover, the outcome in experiment [5], in experiment [6], in experiment [7] and in experiment [8] was inactive.

With `CC(Oc1ccc(Cl)cc1)C(=O)N(C)C1CCN(CCCCCNC(=O)/C=C/c2ccc(Cl)c(Cl)c2)CC1` (stereo not given), the growth inhibition was 10% in experiment [1] and 85% (active) in experiment [4]. The values for the inhibition in experiment [2] and in experiment [3] were 61% (active) and -2%, respectively. Also, the result in experiment [5], in experiment [6], in experiment [7] and in experiment [8] was inactive.
